Screens deposited in PubChem by National Center for Advancing Translational Sciences (NCATS).
CHX counter: Cycloheximide Counterscreen for Small Molecule Inhibitors of Shiga Toxin; cell reporter, cycloheximide protein synthesis inhibition counterscreen; 300,000 tested, 12% active; max response, %; AID 2314, 2010; in the data active = max response mostly above about 13%, no sharp cut-off; inactive = mostly below about 14%; also: read at 38.3 µM for the half of the compounds with a filed dose
NS1 inh: qHTS Assay for Inhibitors of Influenza NS1 Protein Function; Potency, µM (titrated, usually from 46.1 µM); 270,000 tested, 0.4% active; calls by dose curve; also: actives are rising curves; nearly all actives have a fitted effect of over 50% in size
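A cell-based growth assay was used: compounds that relieve NS1-induced slow growth of budding yeast raise OD600. Assay medium was yeast nitrogen base with ammonium sulphate and -URA supplement, pH 6.0, with 2% galactose.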
AmpC no deterg: qHTS Inhibitors of AmpC Beta-Lactamase (assay without detergent); P00811; AmpC nitrocefin hydrolysis, absorbance 480 nm, 0.0001% Triton; Potency, µM (doses to about 57.1 µM), usual class: inhibitors; 330,000 tested, 0.52% active; AID 485341, 2010; also: nearly all actives have a fitted effect of over 20% in size
Target sequence (P00811 whole entry, looked up): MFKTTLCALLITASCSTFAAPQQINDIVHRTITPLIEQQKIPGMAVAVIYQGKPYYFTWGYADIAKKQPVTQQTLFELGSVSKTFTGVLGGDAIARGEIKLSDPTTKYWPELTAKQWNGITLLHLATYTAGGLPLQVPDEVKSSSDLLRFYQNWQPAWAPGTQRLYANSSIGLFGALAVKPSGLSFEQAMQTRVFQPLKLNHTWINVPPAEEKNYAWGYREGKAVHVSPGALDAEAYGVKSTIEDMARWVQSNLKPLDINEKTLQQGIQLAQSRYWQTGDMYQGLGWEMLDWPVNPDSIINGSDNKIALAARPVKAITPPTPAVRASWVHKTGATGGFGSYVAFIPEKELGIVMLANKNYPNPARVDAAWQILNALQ
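AmpC (5.3 nM in the dispensed reagent) in 20 mM phosphate pH 7.0 with 0.01% (detergent screen) or 0.0001% Triton X-100 was preincubated with compounds for 15 min at room temperature. Nitrocefin was then added from an 800 uM solution, and hydrolysis was followed at 480 nm.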
AmpC detergent: qHTS Inhibitors of AmpC Beta-Lactamase (assay with detergent); Potency, µM (highest dose often 114 µM), most hits filed as inhibitors; AID 485294, 2010; 370,000 tested, 0.041% active; P00811; AmpC hydrolysis of nitrocefin, absorbance 480 nm, 0.01% Triton; also: nearly all actives have a fitted effect of over 25% in size
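AmpC (5.3 nM in the dispensed reagent) in 20 mM phosphate pH 7.0 with 0.01% (detergent screen) or 0.0001% Triton X-100 was preincubated with compounds for 15 min at room temperature. Nitrocefin was then added from an 800 uM solution, and hydrolysis was followed at 480 nm.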
Shiga toxin inh: A qHTS for Small Molecule Inhibitors of Shiga Toxin; Vero cells, Shiga toxin protein synthesis inhibition reporter; inhibition, % at 38.7 µM; 290,000 tested, 9.2% active; in the data active = inhibition mostly above about 28%, no sharp cut-off; inactive = mostly below about 43%
Numbers stand for hits; – = inactive; ? = inconclusive; · = no result shown; + = active, no number; [ ] = remark or other dose. The sample as a whole holds a higher share of hits than the screen did. Unless noted, calls follow the shape of the dose curve; as a rule, active = well fitted curve in the direction sought with a large enough effect; inconclusive = small, poorly fitted or top-dose-only effect, or another doubt; inactive = no such curve, though single readings can be large; an effect the other way counts as inactive or inconclusive.

SMILES	CHX counter	NS1 inh	AmpC no deterg	AmpC detergent	Shiga toxin inh
O=C(CSc1ncc(-c2ccccc2)[nH]1)Nc1cccc(O)c1	12	–	–	–	–
CCn1cc(C(=O)NC(=S)Nc2ccccc2[N+](=O)[O-])cn1	35	–	–	–	58
Cc1cc(=O)n2nc(N3CCC(C(=O)Nc4ccc(Br)c(C)c4)CC3)sc2n1	·	·	·	–	·
O=C(Nc1ccccc1)Nc1cnccn1	–	–	–	–	24
CSc1ccccc1NC(=O)CN(C)C(=O)Cc1c[nH]c2ccccc12	·	·	–	–	·
CC1CCn2c(nc3cc(C(=O)NCCc4ccccc4)ccc32)C1 (stereo unspecified)	·	·	·	–	·
Cc1cccc(NS(=O)(=O)c2ccc(Cl)cc2)n1	–	?	–	–	–
C[C@H](NS(=O)(=O)c1ccc(Cl)cc1)C(=O)OCC(=O)NC(=O)Nc1ccc2c(c1)OCCO2	101	–	–	–	127
O=c1[nH]c(N/N=C/c2ccc(O)cc2)nc2ccccc12	36	–	–	–	64
Cc1ccc(C(=O)NCC(=O)NC23CC4CC(CC(C4)C2)C3)cc1	37	–	–	–	69
CN1C/C(=C/c2ccc(B(O)O)cc2)C(=O)/C(=C/c2ccc(B(O)O)cc2)C1	–	·	·	·	–
CCOC(=O)CNC(=O)N1CCc2cc(S(=O)(=O)N3CCC(C)CC3)ccc21	·	·	·	–	·
O=C(Oc1ccc(-c2ccccc2)cc1)N1CCOCC1	39	–	–	–	109
Cc1ccc(SCC(=O)NNC(=O)CCS(=O)(=O)c2ccccc2)cc1	·	·	–	·	·
COc1ccc(Nc2ccc(OC)cc2)cc1	46	–	–	–	87
CCOC(=O)c1c(C)[nH]c2c1cc(O)c1ccccc12	34	–	–	–	65
CN(C)C(=O)c1cc(C(=O)c2ccc(Cl)cc2Cl)c[nH]1	51	–	–	–	99
COc1ccc(NC2=CC(=O)N(C)C2=O)cc1	–	?	–	–	+
COc1ccccc1OCc1nc2ccccc2n1C	50.9	–	–	–	133.5
COc1ccc(NC(=S)Nc2ccc(N(C)C(C)=O)cc2)cc1	–	–	–[2.29 µM]	–	–
CCCC(=O)Nc1nnc(SCC(=O)NCc2cccs2)s1	–	–	–	–	–
C/C(=N\NC(=O)c1ccc(Br)o1)c1cc2c(cc1NC(=O)CCC(=O)O)OCO2	19	–	–	–	34
O=C(Cc1c[nH]c2ccccc12)Nc1nccs1	–	–	–	?	–
Cc1ccc(NC(=O)c2ccc(Br)o2)cc1S(=O)(=O)N(C)C	24	·	–	–	78
O=[N+]([O-])c1ccc(/C=N/Nc2ccnc3cc(Cl)ccc23)o1	–	–	–	–	169
SMILES	CHX counter	NS1 inh	AmpC no deterg	AmpC detergent	Shiga toxin inh
COc1ccc(Cl)c2c1[nH]c1nc(SCc3cccnc3)nnc12	–	–	–	–	–
O=C(CCCOc1ccc(Cl)cc1Cl)N1CCc2ccccc2C1	–	–	–	–	–
COc1cc(C(=S)N2CCOCC2)ccc1OC(=O)c1cccc(C)c1	–	–	–	–	–
COc1ccc(C=O)cc1	·	·	–	–	·
C=CCn1c(N/N=C/c2ccc(O)cc2)nc2ccccc2c1=O	36	·	–	–	153
Cc1cc(C)cc(NC(=O)Nc2c(Br)cnn2C)c1	–	–	–	?	–
Cc1nc(N2C(=O)c3oc4ccccc4c(=O)c3C2c2ccccc2F)sc1C (stereo unspecified)	·	·	·	–	·
Cc1ccc(N=Cc2sc(O)c3ccccc23)cc1	33	–	–	–	80
Nc1nn(-c2ccccc2)c(N)c1N=Nc1cccc(F)c1	62	–	–	–	88
CCOC(=O)CSC1=NC(=O)/C(=C/c2ccc(Br)cc2)S1	29.6	·	–	–	60.1
Cc1ccc(N=Cc2sc(O)c3ccccc23)c(C)c1	34	–	–	–	80
O=S(=O)(c1ccc(-c2nnco2)cc1)N1CCCCC1	–	–	–	–	–
Clc1ccccc1Cn1nnc(-c2ccccc2)n1	53	–	–	–	105
COc1ccc2[nH]c3nc(SC(C)C)nnc3c2c1	68	–	–	–	105
O=C(Nc1ccc(NC(=O)c2cc3ccccc3o2)cc1)c1ccc2c(c1)OCCO2	–	·	–	–	–
Clc1cccc(Cl)c1CNCCCSc1ncccn1	7.1	–	–	?	–
c1ccc(-c2cc3c(ccc4nonc43)nn2)cc1	–	–	–	–	–
Oc1ccc(NCc2ccccc2OCc2ccc(Cl)cc2)cc1	·	·	·	–	·
Cc1ccn(CC(=O)N2CCCC(C(=O)c3cccc4ccccc34)C2)n1 (stereo unspecified)	–	–	–	–	–
O=C(NCCc1ccccc1)C1CCN(S(=O)(=O)N2CCC3(CC2)OCCO3)CC1	–	–	0.56µM	–	–
COC(=O)c1ccccc1SC1CC(=O)N(c2ccccc2)C1=O (stereo unspecified)	28.5	–	–	–	57.1
COc1ccc(NC(=O)C2Cc3ccccc3C(=O)O2)cc1 (stereo unspecified)	12	–	–	–	–
CN(C)C(=O)c1cc(C(=O)c2ccc(C(F)(F)F)cc2)c[nH]1	16	–	–	–	–
CC(NS(=O)(=O)c1ccc(Cl)c(Cl)c1)C(=O)OCC(=O)Nc1ccc2c(c1)OCO2 (stereo unspecified)	–	–	–	–	–
CC(=O)Nc1ccc(S(=O)(=O)N2CCCC2C(=O)Nc2ccc3c(c2)OCCO3)cc1 (stereo unspecified)	–	–	–	–	–
SMILES	CHX counter	NS1 inh	AmpC no deterg	AmpC detergent	Shiga toxin inh
CCCOc1ccc(N2C(=O)CC(SCCN)C2=O)cc1 (stereo unspecified)	50.2	–	–	–	93.3
CCCCN(C(=O)CSCC(=O)Nc1ccc(OC)cc1)c1c(N)n(Cc2ccccc2)c(=O)[nH]c1=O	·	·	–	–	·
CCCSc1nnc(N)s1	–	–	–	?	–
Cc1nc2ccccc2cc1OCc1ccc(Cl)cc1	54	–	–	–	101
CCOC(=O)c1ccc2ncc(C(=O)OCC)c(NCc3ccco3)c2c1	27	–	–	–	–
COc1ccc(OC)c(NC(=O)Cn2c(=O)cc(C)c3c(C)nn(-c4cccc(Cl)c4C)c32)c1	·	·	·	–	·
O=C(Nc1ccc(F)cc1)c1ccc(CSc2ccc(Cl)cc2)o1	–	–	–	–	–
Cc1ccc(C(=O)NCC(C)(C)O)cc1	–	–	–	–	–
COc1ccc(NC(=O)CSc2nccn2Cc2ccco2)cc1OC	27	–	–	–	36
COC(=O)c1ccc2c(=O)n(CCCCCC(=O)NCc3ccc(OC)cc3)c(=O)[nH]c2c1	·	·	·	–	·
CCOC(=O)CNC(=O)CSc1nccn1Cc1ccco1	–	–	–	–	–
COc1ccc(C(=O)C2CCCN(C(=O)c3ccccc3C(C)=O)C2)cc1F (stereo unspecified)	30	–	–	–	–
